# A selection: hits, their analogues and other compounds. The true share with any hit is near 12%.
# USP28 inh – human USP28 deubiquitinase inhibition; 47,000 compounds, 3% hits; purified USP28, Ub-rhodamine cleavage fluorescence, 30 min; inhibition, % at 25 µM; Q96RU2
# OTUD3 inh – human OTUD3 deubiquitinase inhibition | inhibition, % at 25 µM | Q5T2D3 | 47,000 compounds, 0.7% hits | purified OTUD3, Ub-rhodamine fluorescence, 2 h | AID 1645858
# USP17 block – human USP17-like deubiquitinase inhibition | inhibition, % at 50 µM | 47,000 compounds, 6.5% hits | A8MUK1 | AID 1645855 | purified USP17, Ub-rhodamine cleavage fluorescence, 3 h
# Target sequence (A8MUK1 whole entry, looked up): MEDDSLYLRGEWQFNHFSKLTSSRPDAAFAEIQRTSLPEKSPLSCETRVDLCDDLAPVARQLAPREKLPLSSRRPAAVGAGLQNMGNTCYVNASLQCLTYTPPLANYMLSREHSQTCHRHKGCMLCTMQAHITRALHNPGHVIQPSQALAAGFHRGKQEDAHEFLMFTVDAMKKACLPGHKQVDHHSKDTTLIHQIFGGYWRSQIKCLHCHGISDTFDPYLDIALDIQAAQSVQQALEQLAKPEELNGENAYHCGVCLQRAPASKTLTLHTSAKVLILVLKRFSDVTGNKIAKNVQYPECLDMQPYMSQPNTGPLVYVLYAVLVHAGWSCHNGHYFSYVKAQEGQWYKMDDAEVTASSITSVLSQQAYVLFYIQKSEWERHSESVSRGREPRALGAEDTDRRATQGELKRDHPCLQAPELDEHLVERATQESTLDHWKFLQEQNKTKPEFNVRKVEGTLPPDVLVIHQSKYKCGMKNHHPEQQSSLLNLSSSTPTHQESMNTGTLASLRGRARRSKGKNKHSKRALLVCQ
# USP30 block – human USP30 deubiquitinase inhibition. Q70CQ3. purified USP30, Ub-rhodamine cleavage fluorescence. inhibition, % at 25 µM. 47,000 compounds, 5.3% hits
# Starred values were filed as active, the others as inactive; i = inactive; . = no result given. Cut-off read from the data, not from the text of the source: active = inhibition above about 30%; inactive = the rest.
SMILES,USP28 inh,OTUD3 inh,USP17 block,USP30 block
CC(C)C(NC(=O)c1cc(=O)[nH]c2ccccc12)c1nc2ccccc2[nH]1 (stereo not drawn),-95,-66,-103,-344
Cc1nc(-c2ccc(C(=O)Nc3cccc(F)c3)cc2)cs1,14,1,12,-20
Cc1nc(CNC(=O)c2ccc(-c3noc(C4CC4)n3)cc2)no1,-9,-4,-11,-5
Cc1ccc(Nc2c(-c3cccnc3)nc3cc(C)ccn23)cc1,33*,4,-9,32*
COc1cccc(NC(=O)C2CCN(C(=O)c3cc(-c4cccnc4)n[nH]3)CC2)c1,57*,2,0,9
O=C(Nc1ccc(O)cc1)c1cccn2c(-c3ccccc3F)nnc12,37*,0,-6,25
NS(=O)(=O)c1ccc(CNS(=O)(=O)/C=C/c2ccccc2)cc1,57*,16,86*,78*
Cc1noc(-c2cnc(NCc3ccc(F)cc3)nc2-c2ccco2)c1C,15,2,6,-8
Cc1ccc(N2CCCn3c2nc2c3c(=O)n(CCN3CCOCC3)c(=O)n2C)cc1,17,15,16,34*
O=C(Nc1ccc(-c2nccs2)cc1)c1ccc(F)cc1Cl,3,-4,22,-17
Cc1nc(SCC(=O)Nc2ccc(C)c(Cl)c2)c2oc3ccccc3c2n1,11,11,44*,39*
Cn1c(=O)c(-c2ccc(C(=O)NCc3ccc4c(c3)OCO4)cc2)nc2cccnc21,24,-4,28,2
O=C(NC1CCCC1)c1ccc(Cn2c(=O)c3ccccc3n(Cc3ccc(F)cc3)c2=O)cc1,8,10,8,3
O=C(Nc1cccc(F)c1)c1cccc(-c2nc(-c3ccccc3)no2)c1,2,2,13,9
Cc1cc(=O)n(CC(=O)NCc2ccc3c(c2)OCO3)c(-c2ccc(F)cc2)n1,-1,-6,7,2
O=C(Nc1cc(-c2cccnc2)no1)c1ccc2c(c1)OCO2,18,7,7,9
O=C(COc1cccc(-n2cnnn2)c1)Nc1ccc2c(c1)OCCO2,50*,3,5,14
O=C(CCc1nc(-c2ccc(N3CCCCCC3)cc2)no1)N1CCOCC1,19,-15,-1,-19
COc1cc(O)c2c(c1)C(=O)c1cc3c(c(O)c1C2=O)C(OC1OC(C)C(OC)C(O)C1OC)C(OC)C(C)(O)C3=O (stereo not drawn),-202,-149,-160,i
O=C(Nc1ccccc1F)C1CN(C(=O)c2ccc3c(c2)OCO3)C1,0,1,-2,-16
CC(=O)N1Cc2ccccc2OC2(CCCN(Cc3ccncc3)C2)C1 (stereo not drawn),4,6,6,-2
C=C(C)[C@@H]1CC[C@]2(CO)CC[C@]3(C)[C@H](CC[C@@H]4[C@@]5(C)CC[C@H](OC(C)=O)C(C)(C)[C@@H]5CC[C@]43C)[C@@H]12,6,9,19,16
O=C(c1cnccn1)N1CCCC2(CCN(c3ncc(F)cn3)C2)C1 (stereo not drawn),-11,-7,-22,-5
COc1ccc(S(=O)(=O)Nc2ccc3c(c2)CCCN3S(C)(=O)=O)cc1,0,2,-4,8
O=C(Nc1ccc2c(c1)OCCO2)NC1CCCCC1,31*,-5,2,0
SMILES,USP28 inh,OTUD3 inh,USP17 block,USP30 block
O=C(NC1CCCC1)C1CN(C(=O)Nc2ccccc2F)CC12CCOCC2 (stereo not drawn),8,25,6,20
COc1cc2c(cc1OC)-c1c(c(C(=O)N3CCCC3)nn1-c1ccccc1F)C2,76*,5,76*,99*
COc1cc2c(cc1OC)CN(C(=O)CCS(=O)(=O)c1ccc(Cl)cc1)CC2,-4,-20,32*,-70
CCc1ccc(NC(=O)CSc2ccc(N3CCC(C(=O)NC4CC4)CC3)nn2)cc1,67*,38*,62*,62*
N#C/C(=C\c1cccnc1)c1nc(-c2cc3ccccc3o2)cs1,-5,-11,-6,-17
O=C(Cn1c(=O)c2ccccc2n(CC(=O)Nc2ccc(F)c(Cl)c2)c1=O)NCc1ccco1,39*,49*,62*,45*
Cc1nc(-c2ccccn2)sc1C(=O)Nc1ccc(C#N)cc1,12,4,8,54*
COc1cccc(CNC(=O)c2sc(-c3ccc(OC)c(OC)c3)nc2C)c1,12,16,45*,13
Cc1cc(C)cc(-n2ccn3c(CCC(=O)Nc4cccc(F)c4)nnc3c2=O)c1,-7,-8,1,-9
CCCCN(C)C(=O)c1cc2c(=O)n3cccc(C)c3nc2n1Cc1ccccc1,21,21,63*,42*
O=C(Cn1c(=O)n(CCC(=O)NC2CCCC2)c(=O)c2ccccc21)NCc1ccccc1Cl,-5,11,10,21
Cc1ccc(Cc2nc(-c3ccc(=O)[nH]c3)no2)cc1,91*,5,0,-3
Cn1nc(-c2nc(-c3ccccc3)no2)c2c1CCN(C(=O)C1CCCC1)C2,-6,5,64*,-15
CSc1ccccc1C(=O)Nc1sc2c(c1C(N)=O)CCCCC2,29,7,38*,-2
CCCN1Cc2cccc(C(=O)NCc3ccc4c(c3)OCO4)c2C1=O,35*,11,8,16
O=C(COc1nc2ccccc2nc1N1CCOCC1)N1CCc2ccccc21,-173,-156,-126,i
Clc1ccc(Cc2nnc(-c3cccnc3)o2)cc1,31*,1,1,0
COc1ccc2cc3c(nc2c1)OC(=O)N(Cc1ccccc1)C3,23,9,29,39*
O=C(c1ccccn1)N1CCC[C@@]2(C[C@@H](Oc3ccc(F)cc3)CO2)C1,8,10,6,13
Cc1cc2n(n1)CC(C)(C(=O)NCc1ccccc1)N(c1ccc3c(c1)OCCO3)C2=O (stereo not drawn),-4,7,-14,-16
Cc1cc2nc(N3CCN(C(=O)c4ccccc4)CC3)c3ccccc3n2n1,4,6,16,34*
CC(C)(C)C(=O)N1CCCC(c2ccnc3ncnn23)C1 (stereo not drawn),-17,-15,-5,-11
COc1ccc(-c2nc(-c3ccccc3)[nH]c2S(=O)(=O)CC(=O)Nc2ccc(F)cc2)cc1,20,12,36*,22
Cc1nc2ccccn2c(=O)c1NC(=O)COc1ccc(Cl)cc1,-8,-6,-4,14
COc1ccc(NS(=O)(=O)c2ccc(C(=O)Nc3cccc(C(C)=O)c3)cc2)cc1,12,-8,46*,3
SMILES,USP28 inh,OTUD3 inh,USP17 block,USP30 block
Cn1ncc2c(NCc3ccc(F)cc3)nc(N3CCCCC3)nc21,12,-19,-12,-35
Cc1ncc(-c2cncc(CC3CCCN(C(=O)c4ccccn4)C3)n2)n1C (stereo not drawn),-1,0,-1,1
CC(NC(=O)COCc1cc(-c2ccc(F)cc2)on1)c1ccccc1 (stereo not drawn),13,2,0,15
Cc1cnc(-c2nccnc2C2CCCN(C(=O)c3cnc4ccccc4c3)C2)[nH]1 (stereo not drawn),4,-36,7,7
Cc1n[nH]c(C)c1CC(=O)NCc1nnc(-c2nccc3ccccc23)o1,13,10,40*,34*
CCCc1cc(C2CCCN2C(=O)c2cc(-c3ccco3)on2)no1 (stereo not drawn),4,14,47*,-36
Cc1ncc(CO)c2c1Oc1nc(-c3cccc(Cl)c3)nc(SCC(=O)N3CCCCC3)c1C2,19,22,82*,-1

# Assay outcomes as filed in PubChem.
